Data on nine compounds can be found in PubChem BioAssay (NCI).

SMILES strings stand for the structures. The panel holds about 83,000 compounds, 20% with a hit somewhere; the sample as a whole holds those more often.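 Single-dose data. Exposure time 48 hours. Values below 10 considered active.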 A number with no mark means an inactive call. Calls of active or inactive are those of the source.

Among the test systems are NCI-H23 lung; NCI-H226 lung; HOP-62 NSCLC; NCI-H460 lung; HOP-92 NSCLC; 786-0 renal; COLO 205 colon; DU-145 prostate; K-562 leukemia; MALME-3M melanoma; MDA-MB-231 breast; RXF 393 renal; SF-268 CNS; SF-295 CNS; SF-539 CNS; M14 melanoma; NCI-H322M lung; NCI-H522 lung; A549/ATCC NSCLC; UACC-257 melanoma.
What all share (assay): NCI-60 one-dose screen, 48 h (100 = growth as untreated, 0 = no growth, -100 = all killed)
What all share (conditions): 10 µM unless noted

As for `CCOC(=O)C(CCCCC(NC(C)=O)(C(=O)OCC)C(=O)OCC)(NC(C)=O)C(=O)OCC`, the growth with NCI-H23 lung was 103%; with NCI-H226 lung it was 105%; with HOP-62 NSCLC, 102%; in the assay on NCI-H460 lung, 103%; with HOP-92 NSCLC it was 94.9%; in the assay on 786-0 renal it was 99.4%. Further, the growth is 107% with COLO 205 colon; 113% in the assay on DU-145 prostate; 108% in the assay on K-562 leukemia; 108% in the assay with MALME-3M melanoma; 111% with MDA-MB-231 breast; 102% in the assay with RXF 393 renal. Also, the growth in the assay with SF-268 CNS is 100%; with SF-295 CNS, 99.3%; with SF-539 CNS, 109%; in the assay on M14 melanoma, 105%.

With `CCOC(=O)c1cc(C(=O)OCC)c(C)nc1C`, the growth in the assay on NCI-H23 lung was 102%; in the assay on NCI-H226 lung, 105%; in the assay with NCI-H322M lung it was 106%; in the assay with HOP-62 NSCLC it was 102%; in the assay with NCI-H460 lung it was 111%; with NCI-H522 lung, 103%. The growth in the assay with A549/ATCC NSCLC was 101%; in the assay with 786-0 renal, 106%; in the assay on DU-145 prostate, 109%; in the assay with K-562 leukemia, 91.4%; with MALME-3M melanoma, 104%; in the assay on MDA-MB-231 breast, 107%. For the same compound, the growth in the assay on RXF 393 renal is 117%; in the assay on SF-268 CNS, 108%; in the assay with SF-295 CNS, 107%; with SF-539 CNS it was 103%; in the assay with UACC-257 melanoma, 107%; with M14 melanoma, 111%.

`O=C1/C(=C/c2cc(F)cc(F)c2)Cc2cc(F)cc(F)c21`: the growth in the assay with NCI-H23 lung was 101%; in the assay with NCI-H226 lung, 91.4%; with NCI-H322M lung, 75.9%; in the assay with HOP-62 NSCLC it was 95.1%; with NCI-H460 lung, 103%; in the assay on NCI-H522 lung, 83.3%. Further, the growth in the assay on A549/ATCC NSCLC is 102%; in the assay with 786-0 renal, 99.8%; in the assay on DU-145 prostate it was 104%; with K-562 leukemia, 83.8%; in the assay on MALME-3M melanoma, 86%; with MDA-MB-231 breast, 95.1%. Besides, the growth in the assay on RXF 393 renal is 93.1%; in the assay on SF-268 CNS, 91.4%; in the assay on SF-295 CNS, 95%; with SF-539 CNS it was 89.8%; in the assay with UACC-257 melanoma it was 113%; in the assay with M14 melanoma, 82.6%.

Regarding `COc1cc(-c2nc(-c3ccc(-c4nc5ccc(F)cc5[nH]4)cc3)no2)cc(OC)c1OC`, the growth is 30.4% with NCI-H23 lung; 29.2% in the assay with NCI-H226 lung; 90.7% with NCI-H322M lung; 26.5% in the assay with HOP-62 NSCLC; 43.2% in the assay on NCI-H460 lung; 18.2% in the assay with NCI-H522 lung. The growth is 42.8% in the assay on A549/ATCC NSCLC; 46.4% with 786-0 renal; 68.5% in the assay with DU-145 prostate; 46% in the assay on MALME-3M melanoma; 9.59% (active) in the assay with MDA-MB-231 breast; -3.77% (active) in the assay on RXF 393 renal. The growth in the assay with SF-268 CNS was 35.8%; with SF-295 CNS it was 22.5%; in the assay on SF-539 CNS it was 33.9%; in the assay with UACC-257 melanoma it was 80.1%; in the assay on M14 melanoma, 43.6%.

Take `FC(F)(F)c1nn[nH]n1`: the growth was 96.6% with NCI-H23 lung; 94.8% in the assay on NCI-H226 lung; 111% in the assay with NCI-H322M lung; 125% in the assay with HOP-62 NSCLC; 117% in the assay with NCI-H460 lung; 102% with NCI-H522 lung. Besides, the growth in the assay on A549/ATCC NSCLC is 94.1%; with 786-0 renal it was 107%; with DU-145 prostate it was 99.5%; in the assay on K-562 leukemia, 113%; in the assay with MALME-3M melanoma, 100%; in the assay with MDA-MB-231 breast, 116%. Moreover, the growth is 104% in the assay with RXF 393 renal; 94.5% with SF-268 CNS; 106% with SF-295 CNS; 106% with SF-539 CNS; 110% in the assay with UACC-257 melanoma; 112% in the assay on M14 melanoma.

`COc1ccc(/C=C/C(=O)CCC(=O)O)cc1OC`: the growth in the assay with NCI-H23 lung is 109%; in the assay with NCI-H226 lung, 102%; in the assay on NCI-H322M lung it was 97.4%; in the assay with HOP-62 NSCLC, 91.4%; in the assay on NCI-H460 lung it was 111%; in the assay with NCI-H522 lung it was 93.2%. In addition, the growth with A549/ATCC NSCLC is 103%; with 786-0 renal, 95.3%; in the assay on DU-145 prostate, 111%; in the assay with MALME-3M melanoma it was 102%; in the assay with MDA-MB-231 breast, 119%; in the assay with RXF 393 renal it was 116%. Besides, the growth in the assay on SF-268 CNS is 107%; with SF-295 CNS, 104%; in the assay on SF-539 CNS, 101%; with UACC-257 melanoma, 105%; with M14 melanoma it was 101%.

Regarding `CCCCCCCCCCCCCCCC1=NC(C)(C)CN1C(C)C`, the growth with NCI-H23 lung is 0.554% (active); in the assay with NCI-H226 lung, -5.35% (active); in the assay on NCI-H322M lung it was 34.6%; in the assay on HOP-62 NSCLC, -77.4% (active); with NCI-H460 lung, -53.7% (active); in the assay with NCI-H522 lung it was -68.1% (active). For the same compound, the growth was -57.2% (active) with A549/ATCC NSCLC; -64.6% (active) in the assay on COLO 205 colon; 7.67% (active) with DU-145 prostate; -50.3% (active) with K-562 leukemia; -49% (active) with MALME-3M melanoma; -62.2% (active) in the assay with MDA-MB-231 breast. The growth in the assay with RXF 393 renal is -68.9% (active); with SF-268 CNS, -55.2% (active); in the assay with SF-295 CNS it was -48.1% (active); in the assay on SF-539 CNS, -79.6% (active); in the assay with UACC-257 melanoma, -31.2% (active); in the assay on M14 melanoma, -71.4% (active).

As to `CCCCCCCCCCCCCCCCCC1=NCCN1CCO`, the growth in the assay with NCI-H23 lung was 77.1%; in the assay on NCI-H226 lung, 106%; in the assay on NCI-H322M lung, 88.4%; in the assay on HOP-62 NSCLC it was 81%; in the assay on NCI-H460 lung, 18.7%; with NCI-H522 lung, 80.8%. In addition, the growth in the assay on A549/ATCC NSCLC was 64.2%; in the assay with 786-0 renal it was 75.6%; in the assay with DU-145 prostate, 78.7%; with K-562 leukemia it was 64.6%; with MALME-3M melanoma it was 129%; in the assay on MDA-MB-231 breast, 58.8%. Moreover, the growth with RXF 393 renal was 87.9%; with SF-268 CNS, 78.4%; with SF-295 CNS it was 90%; in the assay with SF-539 CNS, 78.4%; with UACC-257 melanoma, 84.4%; in the assay with M14 melanoma, 84.1%.

In the case of `CC(C)N(C(=S)SSC(=S)N(C(C)C)C(C)C)C(C)C`, the growth in the assay on NCI-H23 lung was 101%; in the assay with NCI-H226 lung it was 109%; in the assay on NCI-H322M lung it was 108%; in the assay on HOP-62 NSCLC, 104%; in the assay on NCI-H460 lung, 110%; with NCI-H522 lung, 75.7%. Also, the growth with A549/ATCC NSCLC is 95.9%; in the assay on 786-0 renal, 101%; in the assay with DU-145 prostate, 109%; with K-562 leukemia, 73.3%; in the assay on MALME-3M melanoma, 101%; in the assay with MDA-MB-231 breast it was 119%. The growth with RXF 393 renal is 120%; with SF-268 CNS, 103%; in the assay with SF-295 CNS, 101%; in the assay on SF-539 CNS it was 108%; in the assay on UACC-257 melanoma it was 93.4%; in the assay with M14 melanoma it was 101%.
